Screening data as filed in PubChem BioAssay.
D1 PAM: Potentiators of Human D1 Dopamine Receptor: qHTS; D(1A) dopamine receptor (Homo sapiens), P21728; HEK293 TREx D1 cells, calcium flux, dopamine EC20 potentiation; potentiation, % at 10 µM; hit rate 0.036% among 360,000; AID 504651, 2011; in the data active means potentiation above about 30%
TRHR agonist: qHTS for Small Molecule Agonists and Allosteric Enhancers of Human TRH Receptor: Primary Screen for Agonists. Thyrotropin-releasing hormone receptor (Homo sapiens), P34981. TRHR cells, calcium flux fluo-8, FDSS agonist mode. activation, % at 2 µM. hit rate 0.18% among 360,000. AID 493084, 2011
Target sequence (P34981 whole entry, looked up): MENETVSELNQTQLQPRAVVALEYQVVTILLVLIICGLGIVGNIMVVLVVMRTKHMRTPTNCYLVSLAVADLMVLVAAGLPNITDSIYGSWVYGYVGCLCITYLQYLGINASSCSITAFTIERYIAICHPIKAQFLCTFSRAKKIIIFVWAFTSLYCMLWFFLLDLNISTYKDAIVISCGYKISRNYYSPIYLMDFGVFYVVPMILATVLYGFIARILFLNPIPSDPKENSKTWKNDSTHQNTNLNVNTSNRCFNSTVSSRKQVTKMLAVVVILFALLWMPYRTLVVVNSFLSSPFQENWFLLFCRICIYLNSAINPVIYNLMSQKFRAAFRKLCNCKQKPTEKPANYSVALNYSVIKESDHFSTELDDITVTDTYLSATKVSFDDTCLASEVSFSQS
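TRHR-expressing cells, plated overnight in medium with 10% serum, were loaded with fluo-8 calcium dye at room temperature. After a 10 s baseline, library compound was pin-added and calcium release was recorded kinetically (ex 480/em 530) as agonist response.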
D1 antagonist: Antagonist of Human D 1 Dopamine Receptor: qHTS; D(1A) dopamine receptor (Homo sapiens), P21728; HEK293 TREx D1 cells, calcium flux, dopamine EC80; active compounds read low; activity change, negative = inhibition, % at 10 µM; hit rate 3.2% among 360,000; in the data active means activity change below about -30%
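Calcium flux readout: force-coupled, inducible Hek293 Trex D1 line, cells induced overnight at 30 C with tetracycline, dye-loaded 30–90 min at RT. Antagonism scored against EC80 dopamine challenge given 180 s after compound.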
D1 ag: Allosteric Agonists of the Human D1 Dopamine Receptor: qHTS; D(1A) dopamine receptor (Homo sapiens), P21728; HEK293 T-REx D1 cells, calcium flux, agonist mode; activation, % at 2 µM; hit rate 1% among 360,000
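Tetracycline-induced HEK293 TREx D1 cells, force-coupled to calcium signalling, were dye-loaded with a no-wash calcium kit. Compound was pin-added after a 10 s baseline. Fluorescence was read kinetically at 1 cycle/s for 180 s, with calcium rises flagged as agonism.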
TRHR PAM: qHTS for Small Molecule Agonists and Allosteric Enhancers of Human TRH Receptor: Primary Screen for Enhancers; Thyrotropin-releasing hormone receptor (Homo sapiens), P34981; AID 493056, 2011; enhancement, % at 2 µM; hit rate 0.66% among 360,000; TRHR cells, fluo-8 calcium fluorescence, EC20 TRH enhancement; in the data active means enhancement above about 30%
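Enhancer read-out: after compound pinning and an initial kinetic agonist-mode read, an EC20 of TRH (10 nM final) was injected and fluo-8 calcium signal (Ex 480/Em 530) followed at 1 s/cycle for 100 cycles in TRHR-expressing cells.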
USP1-UAF1 inh: Inhibitors of USP1/UAF1: Primary Screen | Ubiquitin carboxyl-terminal hydrolase 1 (Homo sapiens), O94782 | recombinant USP1/UAF1, Ub-Rhodamine cleavage fluorescence | Potency, µM (top dose mostly 57.1 µM), usual class: inhibitors | hit rate 0.23% among 390,000 | AID 743255, 2014; active means well fitted inhibition curve with a large enough effect; inconclusive means small, poorly fitted or top-dose-only effect; inactive means no such curve, though single readings can be large or run the other way; further: nearly all actives have a fitted effect of over 60% in size
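1 nM enzyme complex + cpd, 15 min RT; start with Ub-Rho 150nM final; kinetic fluorescence ex 480/em 540, 6 reads q60 s. Buffer 50mM HEPES pH 7.8, 0.5mM EDTA, 0.1 mg/ml BSA, 1mM TCEP, 0.01% Tween-20.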
Numbers stand for hits; – = inactive; ? = inconclusive; · = no result shown. A selection: hits, their analogues and other compounds. The true share with any hit is near 4.4%. Unless noted, no stated cut-off is given here; in the data, active means activation above about 30%; inactive means the rest.

SMILES	D1 PAM	TRHR agonist	D1 antagonist	D1 ag	TRHR PAM	USP1-UAF1 inh
Cn1c(=O)n(C)c2cc(NS(=O)(=O)c3ccc(C(C)(C)C)cc3)c(NCc3ccccc3)cc21	–	–	–	–	–	?
COc1ccccc1CNC(=O)c1ccc(CS(=O)(=O)c2ccc(C)cc2)o1	–	–	-50.2	–	–	–
Cc1c(Cl)cccc1-n1ncc(C(=O)NCCN2CCN(C)CC2)c1C1CCN(C(=O)OC(C)(C)C)CC1	–	–	–	–	–	?
COc1cc(/C=C/C(=O)OCC(=O)Nc2ccc(S(N)(=O)=O)cc2)ccc1O	–	–	–	–	–	?
CCOc1ccccc1N1CCN(C(=O)Nc2ccc(F)c(Cl)c2)CC1	–	–	–	–	–	–
COc1cc(NC(=O)CN2C(=O)NC(c3ccccc3)(c3ccccc3)C2=O)cc(OC)c1	–	–	–	–	–	–
Cc1ccc(S(=O)(=O)N2CCN(c3ncnc4sccc34)CC2)cc1C	–	–	–	–	–	–
CSc1nnc(-c2ccccc2N=Cc2c(C)[nH]n(-c3ccccc3)c2=O)c(=O)[nH]1	–	–	-33	–	–	–
COC(=O)c1scc(C)c1NC(=O)Nc1ccccc1	–	–	–	–	–	–
CN(C)c1ccc(/C=C2/SC(=O)N(CCN=C3NS(=O)(=O)c4ccccc43)C2=O)cc1	–	–	–	40	–	–
Cc1ccc(S(=O)(=O)Nc2cc(Cl)ccc2-n2cncn2)cc1	–	–	-38	–	–	–
O=c1c2ccccc2nnn1Cc1nnc(-c2ccccc2Br)o1	–	–	–	47	–	–
CC(=O)NC(Cc1cccc(C)c1)C(=O)NC1CCN(S(=O)(=O)c2ccccc2)CC1 (centres undefined)	–	–	-36	–	–	–
CCC(C)NC(=O)c1ccc2nc(Cc3ccc(OC)cc3)oc2c1 (centres undefined)	–	–	–	–	–	?
CCOc1ccc(-n2nc3cc(C)c(N)cc3n2)cc1	–	–	-30	–	–	–
Cc1ccc(CCNS(=O)(=O)c2cc(-c3cc(C)no3)ccc2C)cc1	–	–	–	–	–	–
CC(=NCCc1ccccc1)C1=C(O)CCC1=O	–	–	–	–	–	–
Cc1ccccc1CNC(=O)c1cc2ccccc2o1	·	·	·	·	·	–
CC(=O)c1ccccc1OCCOCCOc1ccccc1C(C)=O	–	–	-34	–	–	–
Cc1cc(Cl)c(OCCOCCN2CCN(C)CC2)c(Br)c1	–	–	–	–	–	–
COc1ccc(C(=O)N(c2ccc(C)cc2)S(=O)(=O)c2ccc(C)cc2)cc1	–	–	–	–	–	–
Cc1cccc(C)c1Nc1c(-c2ccccc2Cl)nc2cnccn12	–	–	–	–	–	–
COC(=O)C1=C(N)c2c(F)cccc2C1(C#N)c1ccccc1 (centres undefined)	–	–	-32.5	–	–	–
N/C(Cc1nc(-c2ccc(Br)cc2)cs1)=N\O	–	–	-47	–	–	–
CSCCC(NS(=O)(=O)c1ccc2c(c1)oc(=O)n2C)C(=O)Nc1ccc(Cl)cc1 (centres undefined)	–	–	–	–	–	?
SMILES	D1 PAM	TRHR agonist	D1 antagonist	D1 ag	TRHR PAM	USP1-UAF1 inh
O=C(CSc1nc2ccccc2n1Cc1ccccc1Cl)NCc1ccccc1	–	–	–	–	–	–
Cc1cccc(OCC(=O)NCc2cc(C)nc3ccccc23)c1	–	–	-34	–	–	–
COc1cc(NC(=O)CC2C(=O)N(c3cccc(C)c3)C(=O)N2Cc2ccc(F)cc2)cc(OC)c1 (centres undefined)	–	–	–	–	–	–
O=C(c1ccc(-c2ccccc2)cc1)N1CCN(Cc2ccccn2)CC1	–	–	-31	–	–	–
CCn1cc(C(=O)OCC(=O)c2cc(C)n(-c3ccc(OC(F)F)cc3)c2C)c(=O)c2ccc(C)nc21	–	–	-32	–	–	–
CCOc1ccc(/C=C(\C#N)c2nc(-c3cc4ccccc4oc3=O)cs2)c(OCC)c1	–	–	–	–	–	–
O=C(NCc1cccc(Cl)c1)C1CCCN(c2nn3cc(-c4ccc(F)cc4)nc3s2)C1 (centres undefined)	–	–	–	–	–	?
O=C(Cn1c(SCCOc2ccccc2)nc2ccccc21)N1CCOCC1	–	–	–	–	–	–
CN(CC(=O)Nc1ccc(F)c(F)c1F)C(=O)c1ccc(N2CCCC2=O)cc1	·	·	·	·	·	–
COc1ccc(C(C)NC(=O)C2CCCC2)cc1OC (centres undefined)	–	–	-47.6	–	–	–
CSc1ccccc1N1CCN(C(=O)Nc2ccc3c(c2)NC(=O)CO3)CC1	–	–	-49	–	–	–
O=C(O)CC1SC(=Nc2ccccc2)N(c2ccccc2)C1=O (centres undefined)	–	–	-31	–	–	–
CCOc1ccc(-n2nc3c(=O)[nH]nc(C)c3c2C)cc1	–	–	-60	–	–	–
Cc1cc(NC(=O)c2cc(CC(C)C)on2)no1	–	–	–	–	–	–
Cc1cc(=O)oc(C)c1C(=O)OC(C(=O)c1ccccc1)c1ccccc1 (centres undefined)	–	–	-42	–	–	–
CN(C)S(=O)(=O)Oc1ccsc1C(=O)Nc1cccc(Cl)c1	–	–	-42	–	–	–
CC(=O)c1ccc(NC(=O)CSc2cn(CC(=O)N3CCCCC3)c3ccccc23)cc1	–	–	–	–	–	?
Cc1ccc(-n2ncc(C(=O)NCc3ccco3)c2C2CCN(C(=O)OC(C)(C)C)CC2)cc1	–	–	–	–	–	–
CC(NC(=O)CSc1nc(-c2ccccc2F)nc2cc(=O)[nH]n12)c1nc2ccccc2n1C (centres undefined)	–	–	–	–	–	–
CSc1ccc(S(=O)(=O)NCC(=O)OCC(=O)N(Cc2ccccc2)C(C)C)cc1[N+](=O)[O-]	–	–	-35	–	–	–
CC(=O)Nc1ccc(NC(=O)c2cc([N+](=O)[O-])cc([N+](=O)[O-])c2)cc1	–	–	–	–	38.4	–
CC(=O)c1c(C)[nH]c(C(=O)Nc2cccc(C(F)(F)F)c2)c1C	–	–	-33	–	–	–
CCC(=O)Nc1sc2c(c1C(=O)Nc1ccc(Br)cc1)CCCCC2	–	–	-31	–	–	–
Cc1ccc2[nH]c3c(NCc4ccccc4)ncnc3c2c1	–	–	-51	40	–	–
COc1cccc2cc(C(=O)N3CCN(c4ccccn4)CC3)c(=O)oc12	–	–	-36.7	–	–	–
